# FMDV antiviral – foot and mouth disease virus antiviral activity; FMDV antiviral cell-based qHTS; Potency, µM (titrated, usually from 57.9 µM), for inactives: at the top dose activity change, negative = inhibition, hits mostly inhibitors; 1.2% of 410,000 active; AID 1159524; calls by dose curve; tested in HEK293T cells; note: read-out not given here; potency is the fitted concentration of half-maximal effect; nearly all actives have a fitted effect of over 45% in size
# Marburg entry inh – blocks Marburg virus binding to or entry into cells; Marburg virus pseudotyped entry inhibition, cell reporter; Potency, µM (series often up to 37.8 µM), for inactives: top-dose activity change, negative = inhibition, most hits filed as inhibitors; 1.8% of 300,000 active; calls by dose curve; tested in HEK293 cells; note: potency is the fitted concentration of half-maximal effect
# HCV inh – inhibitors of hepatitis C virus infection; Huh7.5.1 HCVcc-Cre infection, luciferase reporter, 44 h; Potency, µM (top dose mostly 41.8 µM), for inactives: at the top dose activity change, negative = inhibition, actives largely listed as inhibitors; 3.4% of 340,000 active; AID 651820; active = well fitted inhibition curve with a large enough effect; inconclusive = small, poorly fitted or top-dose-only effect, or another doubt; inactive = no such curve, though single readings can be large or run the other way; note: potency is the fitted concentration of half-maximal effect
#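 Infectious HCV cell culture screen: compound-treated cells (1,000/well, pre-plated 4 h) are infected with HCVcc-Cre at roughly 0.5 moi and grown 44 h. Infection is quantified by luciferase signal after 15 min substrate incubation at room temperature.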
# HCMV antiviral – blocks human cytomegalovirus replication; HFF cells, HCMV-luciferase reporter, 72 h; hits give low values; 4.5% of 410,000 active; AID 1259415; activity change, negative = inhibition, % at 57.5 µM; in the data active = activity change below about -60%; inconclusive = no clear call, values can overlap the other calls; inactive = above about -39%
#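 Inhibition of viral replication was scored as loss of reporter luminescence in HFFs infected with HCMV-luciferase (MOI 1 PFU/cell) for 72 h; compounds tested at 2 doses, normalized to buffer and Salinomycin controls.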
# Lassa entry inh – inhibitors of Lassa virus binding or cell entry. Potency, µM (top dose mostly 37.9 µM), inactives show top-dose activity change, negative = inhibition, actives largely listed as inhibitors. 1.2% of 300,000 active. Lassa virus pseudotype entry inhibition, cell reporter; calls by dose curve; tested in HEK293 cells; note: potency is the fitted concentration of half-maximal effect; nearly all actives have a fitted effect of over 50% in size
# * hit, by the source's call; ? = inconclusive; . = not tested or not shown; [ ] = dose if it differs, or a comment. In the library only some 7.9% were active in any assay of this set; here they are far more common. % is set by controls: 0 for no effect and ±100 for the full control effect.
SMILES,FMDV antiviral,Marburg entry inh,HCV inh,HCMV antiviral,Lassa entry inh
O=C1CCN(CCc2ccccc2)CCN1CCSc1ccc(Br)cc1,0.0%,.,-2.6%,-2.0,.
COc1ccc(OC)c(/C=N/NC(=O)c2cc3c(OC)c(OC)ccc3[nH]2)c1,-9.0%,-17.3%,?,56.6,-6.3%
COc1ccc(OC(C)C(=O)N(C)Cc2nc(-c3ccc(C)cc3)no2)cc1 (stereo not given),?,-0.8%[46.1 µM],14.1µM*,-32.3,.
COc1ccc(Cl)cc1NC(=O)c1cc2c(=O)n3ccccc3nc2s1,-19.3%,?,.,-8.1,-1.4%[46.1 µM]
Cc1ccc(-n2nc3c(N4CCC(C(=O)NCCc5cccs5)CC4)nnc(C)c3c2C)cc1,25.1µM*,.,?,-83.0*,.
COc1ccccc1N1CCN(C(=O)c2oc3ccccc3c2N)CC1,-15.1%,?,.,-24.0,.
CCOC(=O)C1CCC(CN(Cc2ccc(OC)cc2)S(=O)(=O)c2ccc(F)c(C(=O)Nc3ccc(C)c(C)c3)c2)CC1 (stereo not given),-9.2%,.,.,31.3,21.5%[46.1 µM]
O=C(CC1C(=O)N(c2ccc(F)cc2)C(=O)N1Cc1cccnc1)Nc1ccc(F)cc1 (stereo not given),11.3%,.,.,-7.8,13.9%[46.1 µM]
O=C(Nc1ccc(Br)c2ccccc12)c1ccc2ccccc2c1O,?,.,?,-100.1*,.
COc1cc(CN2CCOc3ccc(CN4CCC(O)(c5cccnc5)CC4)cc3C2)ccc1F,0.9%,.,.,.,.
Cc1ccc(NC(=O)CSCC(=O)Nc2cccc(S(=O)(=O)N3CCCCCC3)c2)cc1,-29.6%,.,12.6µM*,-38.8,.
S=c1[nH]nc(COc2ccccc2)n1/N=C/c1ccc(Br)s1,-9.8%,20.8%,0.1%,-19.4,?
Clc1ccc2c(N/N=C/c3cccnc3)ccnc2c1,4.5%,?,-21.2%,?,?
COc1cccc(CN2C(=O)C(C)Oc3ccccc32)c1 (stereo not given),-8.7%,-11.1%[46.1 µM],14.8%,-5.9,0.0%[46.1 µM]
COc1cc(C2C(C#N)=C(C)NC3=C2C(=O)CC(C)(C)C3)cc(OC)c1O (stereo not given),-8.0%,7.7%,-21.0%,-61.2*,-5.8%
O=C(NCC1OCCc2ccccc21)c1ccc(NC(=O)c2ccccc2Cl)cc1 (stereo not given),14.1µM*,7.94µM*,?,?,?
COCCn1c(/C=C/c2ccccc2)nc2ccccc21,65.9%,10µM*,32.7%,5.8,?
COc1ccc(-c2cc3nc(-c4ccccc4)cc(N4CCN(C(C)=O)CC4)n3n2)cc1,?,.,.,-36.7,.
CC(=O)c1ccccc1NC(=O)c1ccc(N2CCCC2=O)cc1,-7.7%,5.4%[46.1 µM],12.6µM*,-9.2,11.2µM*
COc1cc2c3nnc(-c4ccccc4)c-3cn(Cc3ccccc3F)c2cc1OC,-15.2%,?,?,-97.3*,?
c1ccc2c(C3=NNC(=NC4CC4)SC3)c[nH]c2c1,-61.0%,?,10.7%,-3.5,11.2µM*
CCc1ccc(NS(=O)(=O)c2ccc3oc(=O)ccc3c2)cc1,19.7%,?,-22.2%,-65.9*,-21.6%
Cc1ccccc1N=Nc1c(C)[nH]n(-c2ccccc2)c1=O,20.1%,15.2%[46.1 µM],17.9%,.,3.1%
COc1ccccc1NC(=O)CCNS(=O)(=O)c1ccc2c(c1)CCN2C(=O)C1CC1,-2.5%,.,.,-7.8,?
CCN(CC)c1ccc(NC(=O)c2ccco2)cc1,-23.2%,?,5.1%,21.0,?
SMILES,FMDV antiviral,Marburg entry inh,HCV inh,HCMV antiviral,Lassa entry inh
CC1CCCN(C(=O)CCNS(=O)(=O)c2ccc(Br)cc2)C1 (stereo not given),-4.9%,2.5%,36.0%,-6.7,-7.0%
COc1cc(NC(=O)C(CC(C)C)NS(=O)(=O)c2ccc3c(c2)CCN3C(C)=O)cc(OC)c1 (stereo not given),6.4%,-18.4%[46.1 µM],.,-3.8,-6.0%[46.1 µM]
CCN(CC)c1ccc(C(=O)NNC(=O)c2cccn2C)cc1,13.3%,?,7.08µM*,26.1,-23.6%
CCOC(=O)[C@]12CCC=C1N(Cc1ccc(Cl)cc1Cl)C(=O)[C@H](CC(=O)NCc1ccc(OC)c(OC)c1)C2,?,.,.,-92.6*,.
COc1ccc(NC(=O)CCN2CCN(c3cccc(Cl)c3)CC2)cc1,-10.2%,?,.,-10.4,?
COc1ccc(OC)c(N(CCN2C(=O)c3ccccc3C2=O)C(=O)CCl)c1,?,.,.,-97.7*,.
CCOc1ccccc1Nc1ncnc2ccc(Br)cc12,-25.8%,?,22.4µM*,-29.7,-3.6%[46.1 µM]
COc1cc(OC)cc(-c2nnc(SCC(=O)N3CCC(C)CC3)o2)c1,?,-11.1%[46.1 µM],.,-13.8,-20.2%[46.1 µM]
O=C(c1ccc(S(=O)(=O)Nc2ccccc2F)cc1)N1CCN(c2ccccn2)CC1,?,.,4.47µM*,-25.7,.
COc1ccc(OC)c(NC(=O)[C@H](CSCc2ccccc2)N2Cc3ccccc3C2=O)c1,-1.1%,?,.,-5.5,?
CC(C)n1ncc2c(C(=O)NCc3cccnc3)cc(C3CC3)nc21,30.6%,.,7.94µM*,-10.3,.
COc1ccccc1OCC(=O)Nc1cc(S(=O)(=O)N2CCCCC2)ccc1N1CCCCC1,?,?,25.1µM*,-36.9,?
Cc1cccc(Nc2nc(N)c([N+](=O)[O-])c(N3CC(C)CC(C)C3)n2)c1 (stereo not given),22.4µM*,?,6.31µM*,-62.8*,?
CCN(C(=O)Cn1nc(Cc2ccncc2)c2ccccc2c1=O)c1cccc(Cl)c1,0.0%,-29.2%[46.1 µM],.,-34.8,-10.8%[46.1 µM]
Cc1cc(C)c(OCCCCN(C)Cc2ccccc2)c(C)c1,-24.2%,.,-26.3%,-60.7*,.
CCCCCN(C(=O)CCC(=O)OCc1ccc(Cl)cc1Cl)c1c(N)n(CCCC)c(=O)[nH]c1=O,-27.7%,2.51µM*,?,-9.3,?
Cc1cc(C(=O)N/N=C/c2cccc3ccccc23)c(C)o1,38.6%,7.94µM*,-20.0%,43.8,-0.5%[46.1 µM]
N#Cc1ccc(-c2cccs2)nc1SCC(=O)Nc1cccc(C(F)(F)F)c1,4.1%,?,.,-30.9,-10.9%[46.1 µM]
CCN(CC)c1ccc(C(=O)NNC(=O)C2CCN(c3ncnc4sc(C)c(C)c34)CC2)cc1,11.2µM*,.,.,-15.0,.
Cc1ccc(Oc2nc3ccccn3c(=O)c2/C=C(\C#N)c2nc3ccccc3s2)c(C)c1,?,?,.,3.0,1.4%[46.1 µM]
C#CCn1c(S(=O)(=O)Cc2ccc(OC)cc2)nc(-c2ccccc2)c1-c1ccccc1,-18.0%,4.11µM*,-11.1%,-39.4,?
O=C1CCN(Cc2ccccc2)CCN1CCOc1ccccc1,10.3%,.,?,-77.0*,.
Cc1ccc(NC(=O)CSc2ccc(-c3sc(-c4ccccc4)nc3C)nn2)cc1F,18.4%,.,.,6.3,0.1%[46.1 µM]

# High-throughput results from PubChem BioAssay.
